# PubChem BioAssay (Tox21)
# Several values for one entry are separate records, joined by “and”; a condition that tells them apart may be missing. Equal values may be shown once. Unmarked numbers belong to inactive results. Results filed as inconclusive are left out. A call without a number means that no potency is given here. Activity calls are given as the source filed them. Unless noted, calls follow the shape of the dose curve; as a rule, active = well fitted curve in the direction sought with a large enough effect in the repeat runs; inconclusive = weak or mixed curves; inactive = no such curve, though single readings can be large; an effect the other way counts as inactive or inconclusive.
# Columns and labels:
# [1] = qHTS assay to identify small molecule antagonists of the estrogen related receptor (ERR) signaling pathway from Tox21 library - cell viability counter screen (AID 1224834); also: nearly all actives have a fitted effect of over 30% in size; also: potency is read from the fitted curve at half-maximal effect
# Summary of the method: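 Viability readout (CellTiter-Fluor fluorescence, 30 min at 37 C) multiplexed with the ERR assay; cells treated 17.5 h at 37 C with compounds delivered in DMSO.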
# [2] = target: Luciferin 4-monooxygenase (Photinus pyralis) (UniProt P08659); assay: qHTS assay to identify small molecule inhibitors of firefly luciferase (AID 1224835); also: nearly all actives have a fitted effect of over 25% in size; also: potency is read from the fitted curve at half-maximal effect
# Summary of the method: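 Quantitative HTS format; KM concentrations of both substrates. Purified P. pyralis FLuc activity quantified from luminescence images.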
# [3] = qHTS assay to identify small molecule agonists of the constitutive androstane receptor (CAR) signaling pathway - cell viability counter screen (AID 1224836); also: nearly all actives have a fitted effect of over 45% in size; also: potency is read from the fitted curve at half-maximal effect
# Summary of the method: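 Counter screen multiplexed with the CAR reporter readout: HepG2 cells co-transfected with hCAR and the CYP2B6-2.2kb construct receive a 15-concentration compound series and 0.75 uM PK11195 (final), then CellTiter-Fluor fluorescence is read after 23 h.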
# [4] = qHTS assay to identify small molecule antagonists of the constitutive androstane receptor (CAR) signaling pathway - cell viability counter screen (AID 1224837); also: nearly all actives have a fitted effect of over 45% in size; also: potency is read from the fitted curve at half-maximal effect
# Summary of the method: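 Fluorescence from CellTiter-Fluor served as the viability signal. Human hepatoma HepG2 cells stably bearing hCAR and CYP2B6-2.2kb received compound plus CITCO (50 nM final) for 23 hr.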
# [5] = target: Nuclear receptor subfamily 1 group I member 3 (Homo sapiens) (UniProt Q14994); assay: qHTS assay to identify small molecule antagonists of the constitutive androstane receptor (CAR) signaling pathway (AID 1224838);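 also: HepG2 cells stably expressing hCAR with CYP2B6 luciferase reporter stimulated by CITCO; nearly all actives have a fitted effect of over 40% in size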; also: potency is read from the fitted curve at half-maximal effect
# Summary of the method: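 Quantitative HTS in double-stable HepG2-CYP2B6-hCAR cells. After 4 h plating, cells get compound (15 concentrations) and CITCO at 50 nM final, incubate 24 h at 37 C, then ONE-Glo luminescence is read.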
# [6] = target: Nuclear receptor subfamily 1 group I member 3 (Homo sapiens) (UniProt Q14994); assay: qHTS assay to identify small molecule agonists of the constitutive androstane receptor (CAR) signaling pathway (AID 1224839); also: nearly all actives have a fitted effect of over 15% in size
# Summary of the method: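 A 15-concentration quantitative screen uses HepG2 cells co-transfected stably with human CAR and CYP2B6-2.2kb reporter. Treatment lasts 24 h with 0.75 uM PK11195 final present; ONE-Glo luminescence is the signal.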
# [7] = qHTS assay to identify small molecule antagonists of the estrogen related receptor signaling pathway with the pleiotropic PPARgamma coactivator (PGC) from Tox21 10K library - cell viability counter screen (AID 1224840; active = well fitted cell-killing curve with a large enough effect in the repeat runs, not every such curve was filed as active; also: nearly all actives have a fitted effect of over 40% in size; also: potency is read from the fitted curve at half-maximal effect)
# Summary of the method: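 Compounds in DMSO, alongside positive and negative controls, were pinned onto PGC/ERR cells (2,000 per well). Exposure lasted 17.5 hours at 37 C, followed by a 30-minute CellTiter-Fluor incubation and fluorescence reading.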
# [8] = qHTS assay to identify small molecule agonists of the hypoxia (HIF-1) signaling pathway - cell viability counter screen (AID 1224844; calls by dose curve; also: nearly all actives have a fitted effect of over 50% in size; also: potency is read from the fitted curve at half-maximal effect)
# Summary of the method: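 Luminescent ATP content (CellTiter-Glo, 30 min, room temperature) served as the viability measure in HRE-bla ME-180 cells exposed to compounds for 17 hrs in low-serum medium (0.5% dialyzed FBS).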
# [9] = qHTS assay to identify small molecule agonists of H2AX - cell viability counter screen (AID 1224847; calls by dose curve; also: nearly all actives have a fitted effect of over 30% in size; also: potency is read from the fitted curve at half-maximal effect; as to activity change, negative = cytotoxicity: top concentration of the series differs between compounds)
# Summary of the method: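 We seed wild-type CHO-K1 cells overnight, treat them for 3 hr at 37C with compounds in 15-concentration series, and quantify remaining viability by CellTiter-Glo luminescence.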
# [10] = qHTS RealTime-Glo MT Cell Viability Assay in HepG2 cells - 24 hour (AID 1224867); also: nearly all actives have a fitted effect of over 50% in size; also: potency is read from the fitted curve at half-maximal effect
# Summary of the method: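 Cell number in HepG2 cultures estimated from NanoLuc luminescence generated by metabolic reduction of a prosubstrate by living cells. The homogeneous, nonlytic format allowed repeated reads at 0, 8, 16, 24, 32 and 40 h of compound exposure.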
# [11] = A CellTox Green Cytotoxicity Assay to monitor cytotoxicity in HEK293 cells - 0 hour (AID 1224869); also: nearly all actives have a fitted effect of over 50% in size
# Summary of the method: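 Each value comes from one timepoint of a single continuous run in which HEK293 cells with CellTox Green were exposed to compound for up to 40 h at 37 C, dye fluorescence rising with cell death.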
# [12] = qHTS RealTime-Glo MT Cell Viability Assay in HepG2 cells - 40 hour (AID 1224870); also: nearly all actives have a fitted effect of over 50% in size; also: potency is read from the fitted curve at half-maximal effect
# Summary of the method: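 HepG2 cells mixed with RealTime-Glo MT reagents (NanoLuc plus cell-permeant prosubstrate) were seeded at 600 cells/well, incubated 5 h at 37 C/5% CO2, then pinned with compounds in DMSO; nonlytic luminescence tracked viability during 40 h treatment.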
# [13] = qHTS assay to identify small molecule agonists of H2AX (AID 1224845; active = well fitted activation curve with a large enough effect in the signal ratio in the repeat runs, not every such curve was filed as active; the % refers to the signal ratio)
# Summary of the method: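 Wild-type CHO-K1 cells plated overnight, then exposed 3 hr at 37C to compounds at 15 concentrations (0.76% DMSO). Lysed, then HTRF anti-pH2AX(S139)-cryptate/anti-H2AX-d2 detection after 24 hr at room temperature; emissions 665 and 620 nm.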
# [14] = qHTS assay to identify small molecule agonists of the hypoxia (HIF-1) signaling pathway (AID 1224846; active = well fitted activation curve with a large enough effect in the signal ratio in the repeat runs, not every such curve was filed as active; the % refers to the signal ratio)
# Summary of the method: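 Measured by blue/green FRET after loading CCF4-AM: beta-lactamase expressed from a hypoxia response element in ME-180 cells. Test agents were delivered in DMSO and left 17 hrs; cells had been plated 5 hrs earlier in low-serum (0.5% dialyzed FBS) medium.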
# [15] = qHTS RealTime-Glo MT Cell Viability Assay in HEK293 cells - 32 hour (AID 1224868)
# Summary of the method: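 Homogeneous bioluminescent viability format in HEK293 cells (600 cells/well). Following 5 h at 37 C/5% CO2, 23 nL compound was pintooled; the signal was measured repeatedly during 40 h incubation.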
# [16] = qHTS assay to identify small molecule agonists of the estrogen related receptor signaling pathway with the pleiotropic PPARgamma coactivator (PGC) from Tox21 10K library (AID 1224842); also: nearly all actives have a fitted effect of over 15% in size
# Summary of the method: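 PGC/ERR reporter cells (NTP line) were seeded 2,000 per well, rested 6 h at 37 C/5% CO2, then pin-dosed with compounds in DMSO for 18 h at 37 C; luciferase read by One-Glo luminescence after 30 min at room temperature.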
# [17] = target: Thyrotropin receptor (Homo sapiens) (UniProt P16473); assay: qHTS assay to identify small molecule agonists of the thyroid stimulating hormone receptor (TSHR) signaling pathway (AID 1224843; calls by dose curve; also: nearly all actives have a fitted effect of over 45% in size)
# Summary of the method: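 TSHR-expressing HEK293 cells (800 per well) were exposed to compounds for 30 min at room temperature. cAMP was then detected by HTRF competition with cAMP-d2 and anti-cAMP cryptate, read after 1 h at room temperature. Fifteen concentrations, triplicate.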
# [18] = qHTS assay to identify small molecule antagonists of the estrogen related receptor (ERR) signaling pathway from Tox21 library (AID 1224848); also: nearly all actives have a fitted effect of over 50% in size
# Summary of the method: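 Cells: ERR line, 2,000/well; 6 h preincubation 37 C/5% CO2. Cpd in DMSO via pin tool; 18 h, 37 C. ONE-Glo, 30 min RT, luminescence.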
# [19] = qHTS assay to identify small molecule agonists of the estrogen related receptor (ERR) signaling pathway from Tox21 library (AID 1224849; calls by dose curve; also: nearly all actives have a fitted effect of over 15% in size); settings: ERR reporter cell line, ONE-Glo luciferase, 18 h
# Summary of the method: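 We plated ERR reporter cells, waited 6 h, added compounds in DMSO by pin tool and incubated them 18 h at 37 C. ONE-Glo was then added and luminescence read after 30 min.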
# [20] = qHTS assay to identify small molecule antagonists of the estrogen related receptor signaling pathway with the pleiotropic PPARgamma coactivator (PGC) from Tox21 10K library (AID 1224841; call rule not given here)
# Summary of the method: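 Compound exposure ran 18 hours at 37 C in PGC/ERR cells (2,000/well) that had first rested 6 hours in a 37 C/5% CO2 incubator. Luciferase activity was then detected with One-Glo after a 30-minute room-temperature step.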
# Chain of Thyrotropin receptor (Homo sapiens) (P16473 whole entry, looked up): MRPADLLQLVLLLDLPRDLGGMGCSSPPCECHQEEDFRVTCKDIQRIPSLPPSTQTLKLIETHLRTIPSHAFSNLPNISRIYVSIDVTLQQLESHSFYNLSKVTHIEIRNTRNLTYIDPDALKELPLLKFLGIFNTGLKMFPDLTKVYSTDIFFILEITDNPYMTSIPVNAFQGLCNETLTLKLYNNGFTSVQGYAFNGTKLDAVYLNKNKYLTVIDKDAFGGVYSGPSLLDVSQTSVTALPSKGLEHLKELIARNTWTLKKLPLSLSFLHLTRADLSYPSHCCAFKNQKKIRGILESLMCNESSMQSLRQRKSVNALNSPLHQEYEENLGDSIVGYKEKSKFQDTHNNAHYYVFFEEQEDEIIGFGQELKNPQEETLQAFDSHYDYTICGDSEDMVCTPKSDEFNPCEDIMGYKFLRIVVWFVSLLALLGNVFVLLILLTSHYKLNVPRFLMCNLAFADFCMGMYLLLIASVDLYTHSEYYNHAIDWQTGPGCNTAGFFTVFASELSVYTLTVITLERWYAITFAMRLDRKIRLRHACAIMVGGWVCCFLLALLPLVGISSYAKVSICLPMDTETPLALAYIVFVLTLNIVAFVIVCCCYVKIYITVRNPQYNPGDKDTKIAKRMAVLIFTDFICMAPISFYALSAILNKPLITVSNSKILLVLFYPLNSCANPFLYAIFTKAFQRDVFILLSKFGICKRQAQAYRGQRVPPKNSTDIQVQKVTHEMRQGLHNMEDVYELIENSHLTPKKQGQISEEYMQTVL
# Chain of Luciferin 4-monooxygenase (Photinus pyralis) (P08659 whole entry, looked up): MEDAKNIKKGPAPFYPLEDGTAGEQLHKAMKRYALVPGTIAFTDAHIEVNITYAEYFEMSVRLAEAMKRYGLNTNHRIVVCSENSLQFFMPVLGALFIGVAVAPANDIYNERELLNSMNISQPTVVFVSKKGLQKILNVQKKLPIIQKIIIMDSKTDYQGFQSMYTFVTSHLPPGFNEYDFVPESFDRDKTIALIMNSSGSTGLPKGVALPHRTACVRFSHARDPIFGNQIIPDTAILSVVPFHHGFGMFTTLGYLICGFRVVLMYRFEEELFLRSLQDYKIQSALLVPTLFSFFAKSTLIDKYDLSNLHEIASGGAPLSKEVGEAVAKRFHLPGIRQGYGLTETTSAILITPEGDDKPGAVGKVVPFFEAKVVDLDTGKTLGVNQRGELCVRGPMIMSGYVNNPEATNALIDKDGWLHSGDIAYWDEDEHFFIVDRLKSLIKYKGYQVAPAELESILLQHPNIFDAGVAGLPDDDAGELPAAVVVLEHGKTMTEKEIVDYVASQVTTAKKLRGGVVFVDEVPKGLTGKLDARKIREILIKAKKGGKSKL
# Chain of Nuclear receptor subfamily 1 group I member 3 (Homo sapiens) (Q14994 whole entry, looked up): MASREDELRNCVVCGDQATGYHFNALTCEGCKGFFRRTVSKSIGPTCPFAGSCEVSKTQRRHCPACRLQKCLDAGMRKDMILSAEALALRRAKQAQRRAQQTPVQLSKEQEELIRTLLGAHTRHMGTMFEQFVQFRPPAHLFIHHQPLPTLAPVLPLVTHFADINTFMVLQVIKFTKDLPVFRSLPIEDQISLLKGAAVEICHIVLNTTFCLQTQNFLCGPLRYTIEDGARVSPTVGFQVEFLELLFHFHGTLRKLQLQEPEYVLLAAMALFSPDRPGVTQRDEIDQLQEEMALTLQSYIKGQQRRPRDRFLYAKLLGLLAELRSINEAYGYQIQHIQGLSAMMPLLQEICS
structure (smiles),measurement,setting,value
CN(C)c1ccc(C(=C2C=CC(=[N+](C)C)C=C2)c2ccc(N(C)C)cc2)cc1,Potency,[1],9.64 µM (active) and 12.2 µM (active) and 13.3 µM (active)
same,Potency,[2],17.7 µM (active) and 35.6 µM (active) and 17.4 µM (active)
same,Potency,[3],7.66 µM (active) and 6.86 µM (active) and 5.96 µM (active)
same,Potency,[4],8.59 µM (active) and 7.7 µM (active) and 5.31 µM (active)
same,Potency,[5],27.2 µM (active) and 27.3 µM (active) and 13.3 µM (active)
same,Potency,[6],inactive
same,Potency,[7],9.64 µM (active) and 4.33 µM (active) and 11.9 µM (active)
same,Potency,[8],19.4 µM (active) and 54.9 µM (active)
same,Potency,[9],3.17 µM (active) and 12.7 µM (active) and 13.9 µM (active)
same,Potency,[10],24.4 µM (active) and 24.5 µM (active) and 10.7 µM (active)
same,Potency,[11],inactive
same,Potency,[12],34.5 µM (active) and 43.6 µM (active) and 26.8 µM (active)
C[C@@H](O)[C@H](N)C(=O)O,"viability change, negative = cytotoxic",[1],0.354% [at 19 µM]
same,"activity change, negative = inhibition",[2],1.37% [at 23.6 µM]
same,"viability change, negative = cytotoxic",[3],-1.25% [at 19 µM]
same,"activity change, negative = cytotoxicity",[4],9.9% [at 19 µM]
same,"activity, negative = inhibition",[5],17.3% [at 19 µM]
same,activation,[6],-3.11% [at 19 µM]
same,"viability change, negative = cytotoxic",[7],0.388% [at 19 µM]
same,"activity change, negative = cytotoxicity",[8],-2.15% [at 15.8 µM]
same,activation (H2AX phosphorylation),[13],0.0265% [at 31.6 µM]
same,activation,[14],-0.487% [at 15.8 µM]
same,"activity change, negative = cytotoxicity",[9],-4.33% [at 31.6 µM]
same,"activity change, negative = cytotoxicity",[10],0.0975% [at 15.8 µM]
same,"activity change, negative = cytotoxic",[15],0.135% [at 15.8 µM]
same,cytotoxicity,[11],-4.33% [at 15.8 µM]
same,"activity change, negative = cytotoxic",[12],-3.3% [at 15.8 µM]
CCC(=O)C(=O)CC,Potency,[1],inactive
same,Potency,[2],inactive
same,Potency,[3],inactive
same,Potency,[4],inactive
same,Potency,[6],inactive
same,Potency,[7],inactive
same,Potency,[16],inactive
same,Potency,[17],inactive
same,Potency,[8],inactive
same,Potency,[13],inactive
same,Potency,[14],inactive
same,Potency,[9],inactive
same,Potency,[18],inactive
same,"activity change, positive = activation",[19]; at 92.4 µM (top of the series),-15.7%
same,Potency,[10],inactive
same,Potency,[11],inactive
same,Potency,[12],inactive
C=CCCC(=O)/C=C/C1C(C)=CCCC1(C)C (stereo not drawn),Potency,[1],inactive
same,Potency,[2],inactive
same,Potency,[3],inactive
same,Potency,[4],inactive
same,Potency,[5],inactive
same,Potency,[7],inactive
same,Potency,[14],inactive
same,Potency,[9],89.8 µM (active)
same,Potency,[10],inactive
same,Potency,[15],inactive
same,Potency,[11],inactive
same,Potency,[12],inactive
Nc1nc(-c2ccccc2)cs1,Potency,[1],inactive
same,Potency,[2],31.6 µM (active)
same,Potency,[3],inactive
same,Potency,[4],inactive
same,Potency,[7],inactive
same,Potency,[16],inactive
same,Potency,[17],inactive
same,Potency,[8],inactive
same,Potency,[14],inactive
same,Potency,[9],inactive
same,Potency,[18],inactive
same,"activity change, positive = activation",[19]; at 92.4 µM (top of the series),41.7% (active)
same,Potency,[10],inactive
same,Potency,[11],inactive
same,Potency,[12],inactive
O=S(=O)(O)c1ccc(Nc2nc(Nc3ccc(/C=C/c4ccc(Nc5nc(Nc6ccc(S(=O)(=O)O)cc6)nc(N(CCO)CCO)n5)cc4S(=O)(=O)O)c(S(=O)(=O)O)c3)nc(N(CCO)CCO)n2)cc1,Potency,[1],inactive
same,Potency,[2],inactive
same,Potency,[3],inactive
same,Potency,[4],inactive
same,Potency,[7],inactive
same,Potency,[20],inactive
same,Potency,[16],inactive
same,Potency,[17],inactive
same,Potency,[8],inactive
same,Potency,[9],inactive
same,Potency,[18],inactive
same,"activity change, positive = activation",[19]; at 42.5 µM (top of the series),7.49%
same,Potency,[10],inactive
same,Potency,[11],inactive
same,Potency,[12],inactive
CCOc1ccc2ccccc2c1C(=O)N[C@@H]1C(=O)N2[C@@H]1SC(C)(C)[C@@H]2C(=O)O,Potency,[1],inactive
same,Potency,[2],inactive
same,Potency,[3],inactive
same,Potency,[4],inactive
same,Potency,[7],inactive
same,Potency,[20],inactive
same,Potency,[16],inactive
same,Potency,[17],inactive
same,Potency,[8],inactive
same,Potency,[13],inactive
same,Potency,[14],inactive
same,Potency,[9],inactive
same,Potency,[18],inactive
same,"activity change, positive = activation",[19]; at 42.5 µM (top of the series),-0.57%
same,Potency,[10],inactive
same,Potency,[11],inactive
same,Potency,[12],inactive
